We go through 54 compounds from ChEMBL document CHEMBL3988442, “University of Dundee, Small-Polar-MMV Screening Library” (2021).

Each structure is given as a SMILES string. The campaign covered roughly 53,000 compounds. About 900 (1.7%) showed an effect of 50% or more. This excerpt belongs to a sample that is enriched for strong results.

The assay deals with Mycobacterium tuberculosis. Put plainly: Cornell - Phenotypic assay to identify agents that inhibit growth of Mycobacterium tuberculosis. The class given is functional. The arrangement: scale not given: direction of the effect not stated beside the values. To be noted: 10 mM as filed; unlikely as a test dose.
On to `Cc1ccc([C@]2(O)CC[C@H]3CN(Cc4cccc(Cl)c4Cl)C[C@H]32)nc1.O=C(O)CC(O)(CC(=O)O)C(=O)O`, for which the “Percent Effect” value stood at 69.29%.

For `COc1ccc(C2CN(c3ncccn3)CCN2C(C)=O)cc1` (centres undefined), the “Percent Effect” value amounted to -24.16%.

For `CC(C)N1CC2(CCCN(c3ccnc4ccccc34)C2)CCC1=O` (centres undefined), the “Percent Effect” value is 17.47%.

Turning to `COc1c(CC2CC(C(=O)O)=NO2)c(Br)c2c(c1OC)OCO2` (centres undefined), the “Percent Effect” value is 14.91%.

As for `Cc1nc([C@@H]2C[C@@H]3CCN(C(=O)Cc4ccsc4)C[C@H]3O2)no1`, the “Percent Effect” value stood at -0.3005%.

With `O=C(c1cc(-c2ccn(CC3CC3)n2)n2ccccc12)N1CCCO1`, the “Percent Effect” value came out at 45.3%.

For the compound `COCCNC(=O)N1CCCC(COc2ccccc2)C1` (centres undefined), the “Percent Effect” value is listed as 32.08%.

`Cc1ccc(NC(=O)CNc2ccccc2C(N)=O)c(C)c1`: the “Percent Effect” value amounted to -11.67%.

As for `N#Cc1cc(NS(=O)(=O)c2cc(C(=O)O)cc(Cl)c2Cl)ccc1F`, the “Percent Effect” value is reported as 13.91%.

Regarding `NC(=O)C1CCN(C(=O)NC2CCc3cc(F)ccc32)CC1` (centres undefined), the “Percent Effect” value was -2.777%.

Take `CCC(C)Oc1ccc(CNCCNC(C)=O)cc1OC` (centres undefined): the “Percent Effect” value is on record as -42.04%.

Consider `CC(=O)N1CC2(CCNCC2)c2cc(Cl)ccc21.Cl`, for which the “Percent Effect” value stood at 63.2%.

With `COc1c(C2CCCN2C(=O)c2cncnc2C)c(C)nn1C` (centres undefined), the “Percent Effect” value is -27.58%.

Turning to `c1cc(-c2n[nH]cc2-c2ccnc(N3CCCC3)n2)ccn1`, the “Percent Effect” value was 22.12%.

With `CN1CCN(c2nc(-c3cnn(C)c3)cs2)CC1`, the “Percent Effect” value is 19.22%.

`COc1ccccc1CNC(=O)C1=NN(c2ccc(C)cc2)C(=O)CN1`: the “Percent Effect” value amounted to 59.16%.

Take `CC(C)c1n[nH]c(C(=O)Nc2ccnn2C(C)C)c1Br`: the “Percent Effect” value came out at -19.54%.

Turning to `Cc1c(Br)cccc1C(=O)Nc1cc(C(N)=O)n(C)c1`, the “Percent Effect” value worked out at 2.948%.

As to `CC(NC(=O)N1CCN(c2cccs2)CC1)c1ccncc1` (centres undefined), the “Percent Effect” value is 62.51%.

On to `OC1=C2C(=Nc3n[nH]c(O)c3C2c2ccco2)CCC1` (centres undefined), for which the “Percent Effect” value worked out at 27.79%.

With `Cc1cc(C(N)=O)ccc1NC(=O)N1CCN(c2cccs2)CC1`, the “Percent Effect” value was found to be 67.2%.

With `CN(C)S(=O)(=O)c1ccc(CNc2ccc(Cl)cn2)cc1`, the “Percent Effect” value is given as 63.29%.

In the case of `c1ccc(CN2CCC(c3nccnc3-n3ccnc3)CC2)cc1`, the “Percent Effect” value is on record as -13.47%.

Regarding `CCOC(=O)Cn1c(=O)nc2n1C(=O)N(c1ccccc1)C2`, the “Percent Effect” value was determined as -0.8928%.

For the compound `CN(C)[C@H]1CCN(c2nc(C(C)(C)C)nc3c2cnn3C)C1`, the “Percent Effect” value stood at 15.83%.

In the case of `O=C(O)C(F)(F)F.O=C(O)C(F)(F)F.c1cncc(OC[C@@]23CCC[C@@H]2CN(CC2CCOCC2)C3)c1`, the “Percent Effect” value amounted to -8.459%.

`CN(Cc1noc(-c2ccccc2)n1)C(=O)CSc1nnc(N)s1`: the “Percent Effect” value is reported as -22.54%.

As for `CCc1cn[nH]c1C1CCN(c2cc(C)c3cc(OC)ccc3n2)CC1`, the “Percent Effect” value came to 4.644%.

Take `Cc1nc(CN2CCO[C@@H]3CN(Cc4ccsc4)C[C@@H]3C2)cs1.O=C(O)C(F)(F)F.O=C(O)C(F)(F)F`: the “Percent Effect” value is 22.49%.

`CC(=O)N(Cc1noc(C2CC2)n1)C1CCN(CC2CCOCC2)C1` (centres undefined): the “Percent Effect” value was -29.12%.

Consider `CS(=O)(=O)c1ccc(NCC2CCCO2)c(S(C)(=O)=O)c1` (centres undefined), for which the “Percent Effect” value is -21.42%.

Regarding `COc1ccccc1C1CC(=O)Nc2c1c(=O)[nH]n2C1CCCC1` (centres undefined), the “Percent Effect” value stood at 42.49%.

`CCc1ccc(C(COC)NC(=O)c2ccsc2)o1` (centres undefined): the “Percent Effect” value was 37.56%.

Turning to `CNc1cc(-c2ccccc2CN)c2cc[nH]c2n1`, the “Percent Effect” value is on record as 23.62%.

With `Cn1c2ccccc2c2ncn(CCCN3CCOCC3)c(=O)c21`, the “Percent Effect” value stood at -22.77%.

On to `CS(=O)(=O)N1CC(c2nc(N)ncc2-c2ccc(F)cc2)C1`, for which the “Percent Effect” value was 26.29%.

As for `Cn1nc(CN2CCCCC(N)C2)c2c(Cl)cccc21` (centres undefined), the “Percent Effect” value was -4.365%.

In the case of `COCCCN1C(=O)CC(N2CCN(c3ccc(F)cc3)CC2)C1=O` (centres undefined), the “Percent Effect” value is recorded as 4.554%.

For the compound `CCCNc1nc(CS(=O)(=O)c2ccccc2)cs1`, the “Percent Effect” value is recorded as -0.8742%.

As to `Cc1ccc(CNC(C)(C)c2noc(C(C)(C)C)n2)o1`, the “Percent Effect” value is -0.4607%.

In the case of `O=C(O)C(F)(F)F.c1cncc(-c2ccc3c(c2)C2(CC3)CCN(c3nncs3)CC2)c1`, the “Percent Effect” value is on record as 85.45%.

In the case of `CC(=O)Nc1ccc(Oc2ccc3c(c2)OCO3)nc1`, the “Percent Effect” value is given as 12.25%.

Regarding `CCN1CCN(Cc2c(C3CCCC3)[nH]c3ncccc23)CC1`, the “Percent Effect” value is reported as 74.68%.

Turning to `COc1cccc(CNCc2cccc(Cl)c2)c1O`, the “Percent Effect” value is 2.888%.

For `Cc1cc(C)nc(N2CCC(Cn3cc(C(=O)N(C)C)cn3)CC2)n1`, the “Percent Effect” value is on record as 9.732%.

As to `N#Cc1nc(COc2ccc3c(c2)OCO3)oc1N1CCCC1`, the “Percent Effect” value is 60.43%.

Take `COCc1cc(CNCc2c(C)n(CC(C)C)c3ccccc23)n[nH]1`: the “Percent Effect” value amounted to 48.01%.

With `COC(=O)c1sccc1S(=O)(=O)NCCc1ccoc1`, the “Percent Effect” value is on record as 39.87%.

Take `CS(=O)(=O)N1Cc2ccnn2CC(C(=O)NCc2cccnc2)C1.O=C(O)C(F)(F)F.O=C(O)C(F)(F)F` (centres undefined): the “Percent Effect” value is reported as -34.93%.

As for `CC(C)N1CC(n2ccnc2-c2nccn2C)CC1=O` (centres undefined), the “Percent Effect” value is listed as -23.92%.

Take `Cn1c(CCN2CCN(CCc3ccccc3)CC2)nc2ccccc21`: the “Percent Effect” value worked out at 76.94%.

`CCOc1ccccc1C(=O)N1CC(=O)N(C2CCC2)CC(O)C1` (centres undefined): the “Percent Effect” value was 12.12%.

On to `COc1cccc(/C=C/CCN2CCN(S(C)(=O)=O)CC2)c1`, for which the “Percent Effect” value is 79.58%.

As for `CC(C)c1cc(CN2CCC(CC(=O)O)CC2)no1`, the “Percent Effect” value came to -2.549%.
